Among the data in PubChem BioAssay (EPA / NIEHS) are outcome and AC50 values, retold here.

Test [1] is described as follows: BSK_CASM3C_SRB: Viability Assessment in the BioMAP Diversity Plus: CASM3C Assay (AID 2283050).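 Further: total protein by SRB staining as cytotoxicity measure in parallel cultures; cells exposed to compound for 24 h.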 The note with it: primary human coronary artery smooth muscle cells.
Read-out in test [2]: Thrombomodulin, THBD (gene 7056)
As to the kind of experiment: BSK_CASM3C_Thrombomodulin: BioMAP Diversity Plus: CASM3C Assay for Thrombomodulin Biomarker Activity (AID 2283051).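 Further: thrombomodulin protein level measured by ELISA 24 h after dosing.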 The note with it: primary human coronary artery smooth muscle cells; actives raise or lower the signal.

Read-out in test [3]: Tissue Factor, F3 (gene 2152)
As to the kind of experiment: BSK_CASM3C_TissueFactor: BioMAP Diversity Plus: CASM3C Assay for Tissue Factor Biomarker Activity (AID 2283052).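 Further: cell surface tissue factor protein level read by ELISA.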 The note with it: primary human coronary artery smooth muscle cells; actives raise or lower the signal.

Read-out in test [4]: Interferon-gamma inducible Protein 10 (IP10), CXCL10 (gene 3627)
Put plainly: BSK_hDFCGF_IP10: BioMAP Diversity Plus: hDFCGF Assay for Interferon-gamma inducible Protein 10 (IP10) Biomarker Activity (AID 2283053). The note with it: primary human foreskin fibroblasts; actives raise or lower the signal. The method in brief:
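Primary foreskin fibroblasts, human; 24 h compound exposure; IP-10 by ELISA; bidirectional fit vs DMSO.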

Read-out in test [5]: Urokinase-type plasminogen activator receptor (uPAR), PLAUR (gene 5329)
As to the kind of experiment: BSK_CASM3C_uPAR: BioMAP Diversity Plus: CASM3C Assay for Urokinase-type plasminogen activator receptor (uPAR) Biomarker Activity (AID 2283054).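 Further: cell-surface uPAR protein level quantified by ELISA.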 To be noted: primary human coronary artery smooth muscle cells; actives raise or lower the signal.

Read-out in test [6]: Vascular cell adhesion molecule 1 (VCAM1), VCAM1 (gene 7412)
As to the kind of experiment: BSK_CASM3C_VCAM1: BioMAP Diversity Plus: CASM3C Assay for Vascular cell adhesion molecule 1 (VCAM1) Biomarker Activity (AID 2283055).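 Further: VCAM-1 protein level quantified by ELISA on the cells.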 To be noted: primary human coronary artery smooth muscle cells; actives raise or lower the signal.

Read-out in test [7]: Collagen III, COL3A1 (gene 1281)
Put plainly: BSK_hDFCGF_CollagenIII: BioMAP Diversity Plus: hDFCGF Assay for Collagen III Biomarker Activity (AID 2283056). To be noted: primary human foreskin fibroblasts; actives raise or lower the signal. The method in brief:
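Human foreskin primary fibroblasts were exposed to test chemicals for 24 h, after which collagen III was quantified by ELISA. Activity was fitted bidirectionally against DMSO as negative control and baseline.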

Read-out in test [8]: Epidermal growth factor receptor (EGFR), EGFR (gene 1956)
Put plainly: BSK_hDFCGF_EGFR: BioMAP Diversity Plus: hDFCGF Assay for Epidermal growth factor receptor (EGFR) Biomarker Activity (AID 2283057). To be noted: primary human foreskin fibroblasts; actives raise or lower the signal. The method in brief: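 hDFCGF system, primary human foreskin fibroblasts; compound 24 h; EGFR measured by ELISA; DMSO = negative control/baseline; bidirectional fitting.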

Read-out in test [9]: Interleukin-8 (IL8), CXCL8 (gene 3576)
Put plainly: BSK_hDFCGF_IL8: BioMAP Diversity Plus: hDFCGF Assay for Interleukin-8 (IL8) Biomarker Activity (AID 2283058). To be noted: primary human foreskin fibroblasts; actives raise or lower the signal. The method in brief:
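hDFCGF human dermal fibroblasts; 24 h chemical exposure; IL-8 by ELISA; bidirectional curve fit vs DMSO baseline; gain or loss of signal scored.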

Test [10] in a line: BSK_hDFCGF_Proliferation: Cell Proliferation Assessment in the BioMAP Diversity Plus: hDFCGF Assay (AID 2283059).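 Further: curves fitted for both rise and fall of signal versus DMSO baseline.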 The note with it: primary human foreskin fibroblasts. An outline of the steps: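 Primary human foreskin fibroblasts, sub-confluent; […]; 10% TCA fix, 0.1% SRB stain, A560 total protein. Gain/loss fitted bidirectionally vs DMSO control.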

SMILES strings stand for the structures. Where “and” joins values, the source holds several entries; their conditions need not be identical. Equal values may be shown once. Calls of active or inactive are those of the source. How the source made its calls: active means hit-call score of the fitted dose curve at least 0.9, where 1 is the maximum; inactive means score below 0.9.

Take `COC(F)(C(F)F)C(F)(F)F` (configuration not stated): the outcome in [1], in [2], in [3], in [4], in [5] and in test [6] was inactive. Also, the outcome in test [7], in [8], in [9] and in test [10] was inactive.
On to `O=C1C=CC(=O)N1c1ccc(Cc2ccc(N3C(=O)C=CC3=O)cc2)cc1`, for which the AC50 in [1] was 4.31 µM (active); in [3] it was 3.35 µM (active); in test [4] it was 2.58 µM (active); in test [5], 5.3 µM (active); in test [6], 2.94 µM (active); in test [7], 4.09 µM (active). The result in test [2], in test [8] and in [9] was inactive.
Take `Brc1nc2ccccc2s1`: the result in test [1], in [2], in [3], in [4], in test [5] and in test [6] was inactive. The result in test [7], in [8] and in test [9] was inactive. Besides, the concentration at half-maximal activity (AC50) in [10] was 31.5 µM (active).
Take `CCOC(C=C(C)CCC=C(C)C)OCC`: the AC50 is 32.1 µM (active) in [1]; 28.6 µM (active) in test [3]; 29.8 µM (active) in test [4]; 31.4 µM (active) in test [5]; 25.7 µM (active) in test [6]; 29 µM (active) in test [7]. Besides, the concentration at half-maximal activity (AC50) in test [10] was 32.2 µM (active). The result in [2], in test [8] and in [9] was inactive.
On to `FC(F)(F)C(F)(F)C(F)(F)C(F)(F)C(F)(F)C(F)(F)CC[Si](Cl)(Cl)Cl`, for which the outcome in test [1], in [2], in [3], in [4], in test [5] and in test [6] was inactive. Also, the outcome in test [7], in test [8], in test [9] and in [10] was inactive.
For `NCC(F)(F)C(F)(F)C(F)(F)C(F)(F)C(F)(F)C(F)(F)F`, the outcome in test [1], in test [2], in test [3], in test [4], in test [5] and in [6] was inactive. The outcome in test [7], in test [8], in [9] and in test [10] was inactive.
Regarding `O=C(Cl)C(F)(F)C(F)(F)C(F)(F)C(F)(F)C(F)(F)C(F)(F)C(F)(F)F`, the outcome in test [1], in test [2], in test [3], in test [4], in test [5] and in test [6] was inactive. For the same molecule, the result in test [7], in [8] and in [9] was inactive.
With `CC(C)CCCC(C)CCO` (configuration not stated), the AC50 in test [1] was 32.2 µM (active); in test [3], 29.9 µM (active); in test [5], 31.3 µM (active); in [6], 31.9 µM (active); in test [10] it was 32.8 µM (active). Further, the result in test [2], in test [4], in test [7], in test [8] and in test [9] was inactive.
`CO[Si](C)(CCC(F)(F)C(F)(F)C(F)(F)C(F)(F)C(F)(F)C(F)(F)F)OC`: the result in test [1], in test [2], in [3], in test [4], in test [5] and in test [6] was inactive. Further, the outcome in [7], in [8], in test [9] and in [10] was inactive.
Consider `NC(=O)C(F)(F)C(F)(F)C(F)(F)F`, for which the result in test [1], in [2], in test [3], in test [4], in test [5] and in test [6] was inactive. The result in [7], in test [8], in test [9] and in [10] was inactive.
As for `O=C(O)C(F)(F)OC(F)(F)C(F)(F)OC(F)(F)C(F)(F)OC(F)(F)F`, the outcome in test [1], in test [2], in [3], in [4], in test [5] and in [6] was inactive. Besides, the result in test [7], in test [8], in [9] and in test [10] was inactive.
In the case of `O=C(c1ccccc1)c1ccc(O)cc1O`, the outcome in [1], in test [2], in test [4], in test [5], in test [6] and in test [7] was inactive. Further, the result in test [8], in test [9] and in [10] was inactive. Besides, the AC50 in test [3] is 13.6 µM (active).
On to `O=C=Nc1cccc2c(N=C=O)cccc12`, for which the result in test [1], in test [2], in test [3], in [4], in test [5] and in test [6] was inactive. The outcome in test [7], in test [8], in [9] and in [10] was inactive.
Turning to `NS(=O)(=O)C(F)(F)C(F)(F)C(F)(F)C(F)(F)C(F)(F)C(F)(F)F`, the result in [1], in [2], in [3], in [5], in [6] and in test [7] was inactive. For the same molecule, the outcome in test [8] and in [9] was inactive. Also, the AC50 was 37.3 µM (active) and 28.8 µM (active) in test [4]; 50.8 µM (active) and 50.6 µM (active) in test [10].
On to `O=C(O)CCC(F)(F)C(F)(F)C(F)(F)C(F)(F)C(F)(F)C(F)(F)C(F)(F)F`, for which the result in test [1], in test [2], in [3], in test [4], in test [5] and in [6] was inactive. The result in test [7], in [8], in [9] and in test [10] was inactive.
For `Cc1ccc(S(=O)(=O)C(I)I)cc1`, the AC50 was 3.42 µM (active) in test [1]; 1.97 µM (active) in test [3]; 2.71 µM (active) in [4]; 2.92 µM (active) in [5]; 2.46 µM (active) in [6]; 6.27 µM (active) in test [7]. For the same molecule, the AC50 in [8] is 3.79 µM (active); in test [9], 3.51 µM (active). Also, the outcome in [2] was inactive.
